PKM2 inh – qHTS Assay for Inhibitors of Human Muscle isoform 2 Pyruvate Kinase; Pyruvate kinase PKM (Homo sapiens), P14618; purified PKM2, ATP generation, Kinase-Glo luminescence; Potency, µM (series often up to 57.5 µM), without a hit: at the top dose activity change, negative = inhibition, usual class: inhibitors; hit rate 0.058% among 260,000; AID 1634, 2009; active = well fitted inhibition curve with a large enough effect; also: nearly all actives have a fitted effect of over 60% in size
Target sequence (P14618 whole entry, looked up, canonical isoform): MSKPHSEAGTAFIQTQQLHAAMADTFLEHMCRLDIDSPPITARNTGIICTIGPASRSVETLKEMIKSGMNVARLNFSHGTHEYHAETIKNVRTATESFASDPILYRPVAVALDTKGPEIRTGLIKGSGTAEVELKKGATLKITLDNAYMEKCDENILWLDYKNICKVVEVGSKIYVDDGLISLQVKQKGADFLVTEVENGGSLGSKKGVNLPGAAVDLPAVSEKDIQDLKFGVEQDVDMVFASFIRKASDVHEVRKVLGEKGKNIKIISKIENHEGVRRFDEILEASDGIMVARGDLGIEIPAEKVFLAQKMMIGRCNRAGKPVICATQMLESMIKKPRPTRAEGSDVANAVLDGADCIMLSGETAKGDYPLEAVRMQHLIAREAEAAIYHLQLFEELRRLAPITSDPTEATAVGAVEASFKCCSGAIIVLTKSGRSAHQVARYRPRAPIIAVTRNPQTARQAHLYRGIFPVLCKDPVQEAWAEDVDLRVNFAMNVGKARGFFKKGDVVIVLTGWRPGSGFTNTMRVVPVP
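Enzyme run at intermediate activity with final 0.1 mM ADP, 0.5 mM PEP (50 mM imidazole pH7.2, 50 mM KCl, 7 mM MgCl2), incubated 1 h at r.t. ATP formed read by Kinase-Glo luminescence, normalized to no-enzyme (full inhibition) and uninhibited wells.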
An asterisk follows results filed as active. This excerpt belongs to a sample that is enriched for hits. Potency is read from the fitted curve at half-maximal effect.

For CN(C)c1ccc(/C=N/NC(=O)c2ccccc2O)o1 the results were PKM2 inh 56.4%.
`COc1cc([N+](=O)[O-])ccc1NC(=O)CSc1nncn1-c1cccnc1` gave PKM2 inh 53.1%.
Screening CCOc1ccc(-c2nnc(SCC(=O)Nc3cc(C)on3)o2)cc1 returned PKM2 inh 28.2%.
Screening O=C1CCN(S(=O)(=O)c2ccccc2)CCN1CCOCc1cccc(F)c1 returned PKM2 inh 7.0%.
COc1cc(NC(=O)C2CCN(S(=O)(=O)c3ccc(Cl)cc3)CC2)ccc1-n1cnnn1 was read as PKM2 inh 0.2%.
`O=c1cc(-c2ccccc2Cl)oc2c(NS(=O)(=O)c3cccs3)ccc(O)c12` gave PKM2 inh 30.2%.
`Fc1ccc(-n2ncc3c(SCc4cccnc4)ncnc32)cc1` gave PKM2 inh 40.4%.
For COc1ccccc1CC(=O)NNS(=O)(=O)c1ccc([N+](=O)[O-])cc1 the results were PKM2 inh 39.2%.
`COc1ccc2[nH]c(=O)c(-c3noc(-c4ccccc4)n3)cc2c1` gave PKM2 inh 108.8%.
For O=c1[nH]c(CN2CCN(c3ccc(O)cc3)CC2)nc2scc(-c3ccc(Cl)cc3)c12 the results were PKM2 inh 94.7%.
For NC(=O)c1ccccc1N/C=C/C(=O)c1ccccc1 the results were PKM2 inh 11.2µM*.
For COc1ccc(N2Cc3ccccc3C2=O)cc1 the results were PKM2 inh 14.1µM*.
For Cc1ccnc(NS(=O)(=O)c2ccc3c(c2)CCO3)c1 the results were PKM2 inh 42.2%.
Screening Cc1ccsc1/C=N/Nc1nc(=O)[nH]nc1C returned PKM2 inh 14.1µM*.
O=C(N/N=C/c1ccc([N+](=O)[O-])o1)c1ccccc1NS(=O)(=O)c1cccs1 was read as PKM2 inh 0.4%.
`CC(=O)N1N=C(c2ccc(C)cc2)CC1c1ccc2c(c1)OCO2` (stereo not given) gave PKM2 inh 50.4%.
`CCc1nc2ccccc2nc1N1CCN(S(=O)(=O)c2ccccc2)CC1` gave PKM2 inh 41.1%.
For COc1cccc(-c2nc(-c3ccccn3)no2)c1 the results were PKM2 inh 14.1µM*.
Screening Cc1cc(NC(=O)CSc2ccc3nnc(-c4cccs4)n3n2)no1 returned PKM2 inh 48.5%.
O=C1COc2cc(S(=O)(=O)CCC(=O)N3CCCCC3)c(Cl)cc2N1 was read as PKM2 inh 37.5%.
`COCc1cc(C)nc(OCC(=O)N/N=C/c2ccc(C)o2)c1C#N` gave PKM2 inh 31.8%.
For C/C(=C\c1ccc(C)o1)C(=O)c1c(C)cc(C)[nH]c1=O the results were PKM2 inh 66.0%.
`CNS(=O)(=O)c1ccc(NCC2COc3ccccc3O2)c([N+](=O)[O-])c1` (stereo not given) gave PKM2 inh 42.6%.
COc1cc(N2C(=O)C=CC2=O)c(OC)cc1Cl was read as PKM2 inh 120.7%.
Screening O=C(O)c1ccc(NC(=S)NC(=O)c2ccc(-c3ccccc3)cc2)cc1 returned PKM2 inh 49.4%.
COc1ccc(Nc2nc(C)cc(C)c2C(N)=O)c(OC)c1 was read as PKM2 inh 40.6%.
`CC(NC(=O)CSC1=NCCS1)c1ccccc1` (stereo not given) gave PKM2 inh 31.8%.
`C/C=C\C=C/C(=O)Nc1cccc(C2=NOC3(C2)C[C@H](C(N)=O)N(C(=O)Cc2ccc([N+](=O)[O-])cc2)C3)c1` (stereo not given in full) gave PKM2 inh 33.8%.
Screening CCOC(=O)C(Cc1ccccc1)C(=O)Nc1nccs1 (stereo not given) returned PKM2 inh 44.9%.
For COc1ccc(/C=C/C(=O)NCCNC(=O)c2ccccc2)cc1OC the results were PKM2 inh 38.4%.
`O=C(/C=C\c1ccc(-c2ccccc2)o1)c1ccccc1` gave PKM2 inh 35.1%.
Screening c1ccc(-c2cc3n(c2)CCc2ccccc2-3)cc1 returned PKM2 inh 34.1%.
For CC(C)(C)CN1CCNC(=O)C1CC(=O)NCCc1ccccc1F (stereo not given) the results were PKM2 inh 55.2%.
Screening c1ccc(-c2noc(-c3ccncc3)n2)nc1 returned PKM2 inh 14.1µM*.
`O=C(NCc1cccs1)c1cc2ccccc2o1` gave PKM2 inh -0.3%.
Screening C(=N\Nc1nc2ccccc2[nH]1)/c1ccccn1 returned PKM2 inh 14.1µM*.
CSc1nnnn1-c1ccc(C(=O)OCC(=O)N2CCOCC2)cc1 was read as PKM2 inh 34.4%.
`Cc1ccc(-n2[nH]c(C)c(/C=N/n3c(C)nc4ccccc4c3=O)c2=O)cc1` gave PKM2 inh 12.6µM*.
CCn1c(CCc2ccccc2)nc2ccccc21 was read as PKM2 inh 30.9%.
For Cn1c(=O)c(Nc2ccc(O)cc2)c2c3c(cccc31)C(=O)c1ccccc1-2 the results were PKM2 inh 39.4%.
CCCN1CCN(S(=O)(=O)c2ccc3c(c2)OCCO3)CC1 was read as PKM2 inh 49.4%.
CCOc1ccc(NC(c2ccccn2)c2oc(CO)cc(=O)c2O)cc1 (stereo not given) was read as PKM2 inh 41.5%.

Bioassay records (PubChem)
